In PubChem BioAssay (NCI):
This is part of a sample that, as a whole, favours compounds with a hit. Of some 83,000 tested, about 20% had one in any assay.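 Single-concentration screen, 48 h exposure, 96-well plates. Endpoint: percent growth. Below 10 = active.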 Values without a mark were called inactive. Active and inactive are the calls of the source.

Tested on: MDA-MB-468 breast
Assay: NCI-60 one-dose screen, 48 h (100 = growth as untreated, 0 = no growth, -100 = all killed)
Conditions: 10 µM unless noted

SMILES | growth
CCCCCCCCCCCCCCCCOc1ccc(C)cc1 | 106%
COC(=O)CSc1ccc(Cl)cc1 | 126%
COC(=O)[C@@H](Cc1c[nH]c2ccccc12)NC[C@@H](O)CN1C(=O)/C(=C\c2cc(OC)c(OC)c(OC)c2)c2ccccc21 | 37.9%
COc1cccc(-c2nc3occn3c2-c2ccnc(NCCNS(=O)(=O)c3cccc4ccccc34)n2)c1 | 98.1%
N#Cc1c(-c2ccc(Cl)cc2)n(O)c2ccccc12 | -3.01% (active)
COC(=O)c1ccc2c(c1)nc(-c1cc3ccccc3[nH]c1=O)n2-c1cc(C(C)(C)C)[nH]n1 | 101%
COc1cc2ncnc(Nc3ccc(O)cc3)c2cc1OC | 17.6%
CNC(=O)c1cc(Oc2ccc(NC(=O)Nc3ccc(Cl)c(OC4CCCCC4)c3)c(F)c2)ccn1 | 15.5%
N#Cc1c(-c2ccccc2)cc(-c2c[nH]c3ccccc23)nc1-c1c[nH]c2ccccc12 | 93%
CC(C)(Sc1cc(C(C)(C)C)c(O)c(C(C)(C)C)c1)Sc1cc(C(C)(C)C)c(OC(=O)CCCC(=O)O)c(C(C)(C)C)c1 | 43.5%
NC(=S)Nc1cccc(O)c1 | 101%
CCCCCCC[C@@H](O)CC(=O)N[C@H](CCCCN)C(=O)N[C@H](Cc1c[nH]c2ccccc12)C(=O)NC(CCCCN)C(=O)N[C@H](CC(C)C)C(=O)N[C@H](Cc1ccccc1)C(=O)N[C@H](CCCCN)C(=O)N[C@H](CCCCN)C(=O)N[C@H](CC(C)C)C(=O)N1CCCC1C(=O)N[C@H](CCCCN)C(=O)N[C@H](Cc1ccccc1)C(=O)N[C@H](CC(C)C)C(=O)N[C@H](Cc1c[nH]cn1)C(=O)N[C@H](CC(C)C)C(=O)N[C@H](C)C(=O)N[C@H](CCCCN)C(=O)N[C@H](CCCCN)C(=O)N[C@H](Cc1ccccc1)C(=O)O (some centres not stated) | -58.2% (active)
CN(C)CCOc1cccc(-c2nc3sccn3c2-c2ccnc(S(C)(=O)=O)n2)c1 | 92%
C=C1C(=O)O[C@H]2[C@H]1CC/C(COC(=O)c1cccc3ccccc13)=C\CC[C@@]1(C)O[C@@H]21 | -45.1% (active)
O=C1/C(=C/c2ccc(F)c(F)c2)CN(C(=O)C(Cl)Cl)C/C1=C\c1ccc(F)c(F)c1 | -58.2% (active)
Nc1cccc(-c2nc3sccn3c2-c2ccnc(NCCNS(=O)(=O)c3ccc(C(F)(F)F)cc3)n2)c1 | 51.4%

SMILES | growth
N#Cc1c(-c2cccs2)cc(-c2cnccn2)nc1SCC(=O)Nc1ccc(Br)cc1 | 81.1%
CCOC(=O)c1c(NC(=O)c2ccccc2C(F)(F)F)sc2c1CCC(=O)C2 | 58.6%
CNc1nnc2n(-c3ccccc3)c(=O)c3cnn(-c4ccccc4)c3n12 | 103%
Cc1ccc(C2=NN3C(C2)c2cc(Br)ccc2OC32CCN(Cc3ccccc3)CC2)o1 (configuration not stated) | 105%
CCOC(=O)CC1CSC(N/N=C/c2ccc(-n3cccn3)cc2)=N1 (configuration not stated) | 95.3%
C#CCNc1nc(NCCNC(=O)CCl)nc(N(C)CCCCc2ccccc2)n1 | 86%
COC(=O)[C@]12CC[C@@H](C)[C@H](C)[C@@H]1C1=CC[C@@H]3[C@@]4(C)C=C(O)C(=O)[C@@]5(C)COC(=C54)C[C@@]3(C)[C@]1(C)CC2 | -57.7% (active)
O=C(Cc1ccccc1)Nc1cccc(N=Cc2ccccc2O)c1 | 104%
O=C1/C(=C/c2ccc(Cl)cc2)CN(Cc2cn(CCCNc3ccnc4cc(Cl)ccc34)nn2)C/C1=C\c1ccc(Cl)cc1 | -69.8% (active)
CC(C)(C)NCCC(O)c1cc2c(Cl)cc(Cl)cc2c2cc(C(F)(F)F)ccc12 (configuration not stated) | -85.7% (active)
Cn1c([N+](=O)[O-])cnc1/C=C1\Oc2cc(Cl)ccc2C1=O | 68.7%
Cc1[nH]n(C(=O)c2ccncc2)c(=O)c1N=Nc1ccc(F)c(Cl)c1 | 110%
O=C1/C(=C/c2cccc(Br)c2)COc2ccc(O)cc21 | 53.1%
CCNC1(NC#N)CCCCC1 | 101%
COc1cc(/C=C/C(=O)c2ccc(NC(=O)CN3CCN(c4cc5c(cc4F)c(=O)c(C(=O)O)cn5C4CC4)CC3)cc2)cc(OC)c1OC | -1.82% (active)
CN1CCCN(CCNc2nccc(-c3c(-c4cccc(O)c4)nc4sccn34)n2)S1(=O)=O | 68.9%
